An excerpt weighted towards active compounds, which were near 5.2% of everything screened.
HEK293 cAMP ctrl: parental HEK293 cAMP activation (counter-screen) | Potency, µM (highest dose often 57.1 µM), most hits filed as activators | parental HEK293 CNG cAMP sensor, membrane potential fluorescence | 73,000 tested, 2.5% active | AID 938; also: nearly all actives have a fitted effect of over 55% in size
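Counterscreen for endogenous-receptor signalling: CNG-channel HEK 293 cells report cAMP rise by membrane depolarization. After 60 min dye equilibration with 100 uM RO 20-1724, compounds incubated 30 min before bottom-read fluorescence at 590 nm.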
Bst PK mod: modulators of Bacillus stearothermophilus pyruvate kinase; AID 361; purified pyruvate kinase, luminescence ATP production; ribose 5-phosphate activator present at AC10; 51,000 tested, 1.2% active; Potency, µM; in the data active = potency below about 11 µM; inconclusive = mostly about 12 µM to 25 µM;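 the screen sought inhibitors and activators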
TSHR ag: TSH receptor (human) agonism | AID 926 | 73,000 tested, 0.48% active | Potency, µM (highest dose often 57.1 µM), most hits filed as activators | HEK293-CNG-TSHR cells (CNG channel as cAMP sensor), membrane potential dye, cAMP | P16473; active = well fitted activation curve with a large enough effect in the main read-out, with a control signal flat, not every such curve was filed as active; inconclusive = small, poorly fitted or top-dose-only effect, or a change in a side signal; inactive = no such curve, though single readings can be large or run the other way; reference of the percent scale not stated here;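 also: the control signal comes from parental cells without the receptor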
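cAMP rise detected as CNG-channel membrane depolarization by fluorescent dye (emission 590 nm), 30 min after compound, following 60 min dye loading containing 100 uM RO 20-1724 at room temperature. Cells: TSHR/CNG HEK 293, with parental CNG HEK 293 as control.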
FLuc inh: firefly luciferase inhibition | P08659 | purified firefly luciferase, luminescence, 8 min | Potency, µM (top dose mostly 57.1 µM), actives largely listed as inhibitors | 72,000 tested, 2.2% active | AID 411; also: nearly all actives have a fitted effect of over 40% in size
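Luminescence read-out after 8 min at room temperature; enzyme reaction used luciferin plus 10 uM ATP (linear range) in imidazole buffer pH 7.2 with KCl, MgCl2, Tween 20 and BSA. Each sample was run as a titration.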
Of the large screens only hits and unclear results are named; the others gave an inactive call. Unless noted, calls follow the shape of the dose curve; as a rule, active = well fitted curve in the direction sought with a large enough effect; inconclusive = small, poorly fitted or top-dose-only effect, or another doubt; inactive = no such curve, though single readings can be large; an effect the other way counts as inactive or inconclusive.

Cc1cc(NC(=O)COC(=O)c2c(C)nn(Cc3ccccc3Cl)c2Cl)no1	HEK293 cAMP ctrl inconclusive, TSHR ag inconclusive
O=S1(=O)CC2(N3CCOCC3)CCCCCCC21 (stereo not drawn)	none
CC(C)(OO)c1ccccc1	none (no result: Bst PK mod, FLuc inh)
COC(=O)c1ccc(COC(=O)c2ccccn2)cc1	FLuc inh 25µM (no result: Bst PK mod)
CN1CCC2=C[C@H](O)[C@@H]3OC(=O)c4cc5c(cc4[C@H]3[C@H]21)OCO5	none (no result: Bst PK mod)
CN1CCCC2(CCN(C(=O)c3ccncc3)CC2)C1	HEK293 cAMP ctrl 10µM, TSHR ag inconclusive (no result: Bst PK mod)
COc1cc2c(cc1O)C[C@H]1c3c(cc(OC)c(O)c3-2)CCN1C	none (no result: Bst PK mod)
CCCCCCn1c(O)c(C=NC2CCCCC2N)c(=O)[nH]c1=O (stereo not drawn)	Bst PK mod 2.7, FLuc inh 1.3µM (no result: TSHR ag)
CCC(=O)Nc1c(C)nn(C(=O)CC)c1C	HEK293 cAMP ctrl 32µM, TSHR ag inconclusive
c1ccc(CN2CCC3(CCc4ccccc43)CC2)cc1	HEK293 cAMP ctrl 32µM, TSHR ag inconclusive (no result: Bst PK mod)
CCSCC[C@H](N)C(=O)O	none (no result: Bst PK mod)
Cc1nn(Cc2ccccc2Cl)c(Cl)c1C(=O)OCC(=O)NCc1ccco1	HEK293 cAMP ctrl 25µM, TSHR ag inconclusive
CC(C)CN1CCCC2(CCN(C(=O)c3ccncc3)CC2)C1	none (no result: Bst PK mod)
C[C@@]12CC[C@H](O[C@@H]3O[C@H](CO)[C@@H](O)[C@H](O)[C@@H]3O)C[C@@H]1CC[C@H]1[C@H]2CC[C@@]2(C)[C@@H](C3=CCOC3=O)CC[C@]12O	none (no result: Bst PK mod)
CN(C)C(=O)Oc1ccc(OC(=O)c2ccccc2)cc1	FLuc inh 16µM
COc1ccccc1OCCCn1cc(C(=O)c2ccco2)c2ccccc21	HEK293 cAMP ctrl 32µM, TSHR ag inconclusive
CN1CC[C@@]2(c3cccc(O)c3)Cc3nc4ccccc4cc3C[C@H]2C1	FLuc inh 25µM (no result: Bst PK mod)
C[C@@H]1O[C@@H](O[C@H]2C[C@@H](O)[C@]3(CO)[C@@H]4[C@@H](O)C[C@]5(C)[C@H]([C@@H]6COC(=O)C6)CC[C@@]5(O)[C@H]4CC[C@@]3(O)C2)[C@H](O)[C@H](O)[C@@H]1O	HEK293 cAMP ctrl 25µM, TSHR ag inconclusive (no result: Bst PK mod)

From PubChem
